Activity calls are given as the source filed them.
Tests used:
[1] = optical density shifts of acrAB sulA E. coli – strain DRC41, OD650, 48 h, E. coli filamentation inducer project, primary screen (AID 1152); settings: higher = more signal, called active from +8 up or from −8 down;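 also: E. coli MC1000 strain DRC41 lacking acrAB efflux pump and sulA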
[2] = probe aLefty1 binding on compound microarray – biochemical, small-molecule microarray, 635/667 nm fluorescence, primary screen (AID 1153); settings: higher = more signal;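 also: score merges spot fluorescence with signal-to-noise ratio from the scanned slide images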
[3] = plasmodial surface anion channel blockers, osmotic lysis – cell-based, P. falciparum Indochina, OD700, 1 h, primary screen (AID 1154); settings: P. falciparum Indochina infected RBC osmotic lysis, higher = more signal, called active from +8 up or from −8 down
[4] = plasmodial surface anion channel blockers, osmotic lysis – cell-based, P. falciparum Indochina, OD700, 2 h, primary screen (AID 1155);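 also: lysis reports solute entry through the parasite surface anion channel PSAC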; settings: P. falciparum Indochina infected erythrocytes, higher = more signal, called active from +8 up or from −8 down
[5] = changes in parasitized red cell lysis, either direction – P. falciparum Indochina, OD700, 3 h, PSAC antagonist project, primary screen (AID 1156); settings: P. falciparum-infected erythrocytes, osmotic lysis, higher = more signal, called active from +8 up or from −8 down
[6] = plasmodial surface anion channel blockers, osmotic lysis – cell-based, P. falciparum Indochina, OD700, 18 h, primary screen (AID 1157); settings: P. falciparum Indochina infected erythrocytes, osmotic lysis OD700, 18 h; higher = more signal, called active from +8 up or from −8 down
[7] = S6 kinase pathway phospho-S6 level changes – cell-based, A549, cytoblot, luminescence, serum-stimulated, primary screen (AID 1158); settings: 5 h, higher = more signal;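 also: serum-stimulated A549 lung adenocarcinoma cells; signal is phosphorylated S6 detected by cytoblot immunostaining with HRP secondary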
[8] = target: NADPH oxidase 2 (Homo sapiens) (UniProt P04839); experiment: compounds shifting NOX2 Amplex Red fluorescence – cell-based, HEK293-NOX2, PMA-stimulated, NOX inhibitor project, primary screen (AID 1159); settings: 45 min, higher = more signal, called active from +8 up or from −8 down; also: test concentration not given here
Sequence of NADPH oxidase 2 (Homo sapiens) (P04839 whole entry, looked up): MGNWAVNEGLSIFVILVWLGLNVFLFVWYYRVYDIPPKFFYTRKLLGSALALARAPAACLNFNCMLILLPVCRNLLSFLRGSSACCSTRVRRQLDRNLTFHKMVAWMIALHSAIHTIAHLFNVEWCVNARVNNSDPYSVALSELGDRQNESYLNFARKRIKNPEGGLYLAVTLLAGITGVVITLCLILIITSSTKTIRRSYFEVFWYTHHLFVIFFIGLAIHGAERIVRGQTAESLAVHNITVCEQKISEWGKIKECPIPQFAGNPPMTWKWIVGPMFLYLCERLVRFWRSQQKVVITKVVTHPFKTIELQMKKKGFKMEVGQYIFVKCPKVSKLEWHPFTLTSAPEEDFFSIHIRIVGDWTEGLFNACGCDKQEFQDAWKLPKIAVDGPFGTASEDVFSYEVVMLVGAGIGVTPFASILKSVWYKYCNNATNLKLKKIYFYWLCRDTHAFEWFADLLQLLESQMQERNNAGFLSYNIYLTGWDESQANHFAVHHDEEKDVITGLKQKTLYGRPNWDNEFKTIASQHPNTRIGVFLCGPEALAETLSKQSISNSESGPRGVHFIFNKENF

[9] = target: NADPH oxidase 4 (Homo sapiens) (UniProt Q9NPH5); experiment: compounds shifting NOX4 Amplex Red fluorescence – cell-based, HEK293-NOX4, tetracycline-induced, NOX inhibitor project, primary screen (AID 1160); settings: HEK293-NOX4, Amplex Red H2O2 fluorescence, 45 min; higher = more signal, called active from +8 up or from −8 down
Sequence of NADPH oxidase 4 (Homo sapiens) (Q9NPH5 whole entry, looked up): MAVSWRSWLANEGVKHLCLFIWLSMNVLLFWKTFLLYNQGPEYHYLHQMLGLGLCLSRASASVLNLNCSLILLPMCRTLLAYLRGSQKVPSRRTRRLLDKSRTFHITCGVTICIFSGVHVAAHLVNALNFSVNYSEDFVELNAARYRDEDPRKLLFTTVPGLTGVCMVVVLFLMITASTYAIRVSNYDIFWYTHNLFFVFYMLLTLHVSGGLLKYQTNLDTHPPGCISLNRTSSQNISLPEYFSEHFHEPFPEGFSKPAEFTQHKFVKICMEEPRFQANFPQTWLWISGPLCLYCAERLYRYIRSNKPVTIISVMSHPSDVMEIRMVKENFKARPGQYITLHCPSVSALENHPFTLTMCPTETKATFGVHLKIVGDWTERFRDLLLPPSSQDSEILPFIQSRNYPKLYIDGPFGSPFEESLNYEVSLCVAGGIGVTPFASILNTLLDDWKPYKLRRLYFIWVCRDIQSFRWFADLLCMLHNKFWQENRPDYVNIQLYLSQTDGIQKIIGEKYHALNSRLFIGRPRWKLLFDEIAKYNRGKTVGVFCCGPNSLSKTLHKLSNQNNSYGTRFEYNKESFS

[10] = target: NADPH oxidase 5 (Homo sapiens) (UniProt Q96PH1); experiment: compounds shifting NOX5 Amplex Red fluorescence – cell-based, HEK293-NOX5, NOX inhibitor project, primary screen (AID 1161); settings: HEK293-NOX5, ionomycin, 45 min, higher = more signal
Sequence of NADPH oxidase 5 (Homo sapiens) (Q96PH1 whole entry, looked up): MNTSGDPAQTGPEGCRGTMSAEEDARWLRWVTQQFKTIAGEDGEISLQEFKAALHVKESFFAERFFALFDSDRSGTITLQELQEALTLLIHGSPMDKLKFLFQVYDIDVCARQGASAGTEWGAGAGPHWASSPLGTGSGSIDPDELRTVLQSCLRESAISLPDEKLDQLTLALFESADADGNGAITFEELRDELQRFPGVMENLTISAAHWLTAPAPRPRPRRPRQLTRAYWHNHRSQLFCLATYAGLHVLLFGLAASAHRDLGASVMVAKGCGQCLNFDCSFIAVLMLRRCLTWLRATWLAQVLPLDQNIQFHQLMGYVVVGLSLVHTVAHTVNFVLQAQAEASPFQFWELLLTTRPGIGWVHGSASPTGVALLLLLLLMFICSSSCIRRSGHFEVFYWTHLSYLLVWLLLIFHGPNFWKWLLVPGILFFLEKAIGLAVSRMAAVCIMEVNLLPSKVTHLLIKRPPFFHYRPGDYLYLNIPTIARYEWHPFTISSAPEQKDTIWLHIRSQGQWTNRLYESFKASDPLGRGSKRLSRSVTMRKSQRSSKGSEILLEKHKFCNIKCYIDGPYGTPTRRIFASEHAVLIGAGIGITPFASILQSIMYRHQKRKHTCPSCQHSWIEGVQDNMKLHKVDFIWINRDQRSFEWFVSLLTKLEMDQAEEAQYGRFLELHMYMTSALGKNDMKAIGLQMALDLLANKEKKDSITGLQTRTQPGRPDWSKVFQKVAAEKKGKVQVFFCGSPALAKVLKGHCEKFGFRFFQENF

[11] = compound effects on lung adenocarcinoma cell viability – A549, calcein-AM fluorescence, 48 h, basal, profiling panel (AID 1162); settings: higher = more signal; also: test concentration not given here
[12] = compound effects on differentiated 3T3-L1 adipocyte viability – cell-based, 3T3-L1 adipocytes, calcein-AM fluorescence, 48 h, basal, profiling panel (AID 1163); settings: 3T3-L1 adipocytes viability, higher = more signal; also: test concentration not given here
[13] = compound effects on hepatocellular carcinoma cell viability – HepG2, calcein-AM fluorescence, 48 h, basal, profiling panel (AID 1164); settings: higher = more signal; also: test concentration not given here
[14] = compound effects on multiple myeloma cell viability – MM1S, calcein-AM fluorescence, 48 h, basal, profiling panel (AID 1165); settings: higher = more signal;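 also: viability of MM1S multiple myeloma cells under basal unstimulated conditions; test concentration not given here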
[15] = calcein-AM signal in unstimulated myeloma cells – cell-based, calcein-AM fluorescence, 48 h, PK04 Diversity Set, profiling panel (AID 1166); settings: RPMI8226 myeloma viability, higher = more signal;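 also: cells grown under basal conditions without added stimulus; test concentration not given here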
[16] = JC-1 mitochondrial signal, unstimulated HepG2 cells – cell-based, JC-1 fluorescence, 24 h, 100 nL compound, profiling panel (AID 1167); settings: HepG2 mitochondrial potential, higher = more signal; also: test concentration not given here
[17] = JC-1 mitochondrial signal, unstimulated adipocytes – cell-based, JC-1 fluorescence, 3T3-L1 adipocytes, 24 h, 100 nL compound, profiling panel (AID 1168); settings: JC-1 mitochondrial fluorescence, higher = more signal, called active from +8 up or from −8 down; also: test concentration not given here
[18] = JC-1 mitochondrial signal, unstimulated myeloma cells – cell-based, JC-1 fluorescence, RPMI8226, 24 h, 100 nL compound, profiling panel (AID 1169); settings: JC-1 mitochondrial potential fluorescence, higher = more signal; also: test concentration not given here
[19] = JC-1 mitochondrial signal, unstimulated MM1S myeloma – cell-based, JC-1 fluorescence, 24 h, 100 nL compound, profiling panel (AID 1170); settings: MM1S mitochondrial potential, higher = more signal; also: test concentration not given here
[20] = resazurin metabolic signal in A549 cells – cell-based, resazurin fluorescence, 24 h, PK04 Diversity Set, profiling panel (AID 1171); settings: A549 viability, higher = more signal, called active from +8 up or from −8 down; also: test concentration not given here

| Structure (SMILES) | z-score [1] | composite z-score [2] | z-score [3] | z-score [4] | z-score [5] | z-score [6] | z-score [7] | z-score [8] | z-score [9] | z-score [10] | z-score [11] | z-score [12] | z-score [13] | z-score [14] | z-score [15] | z-score [16] | z-score [17] | z-score [18] | z-score [19] | z-score [20] |
| --- | --- | --- | --- | --- | --- | --- | --- | --- | --- | --- | --- | --- | --- | --- | --- | --- | --- | --- | --- | --- |
| O=C1O[C@@H](c2ccccc2)[C@@H](c2ccccc2)N2[C@@H](c3ccc(O)cc3)[C@]3(C(=O)Nc4ccccc43)[C@@H](C(=O)O)[C@H]12 | 0.772 (inactive) | -0.0536 | 1.41 (inactive) | -0.968 (inactive) | 1.11 (inactive) | -1.77 (inactive) | 1.87 | -0.215 (inactive) | -0.652 (inactive) | 0.0434 | -0.517 | 0.875 | -0.308 | -1.33 | -1.03 | -0.517 | 0.0106 (inactive) | -0.934 | -0.536 | -0.0947 (inactive) |
| COc1ccc([Si](C)(C)[C@H]2[C@H](CC(=O)N3CCC[C@H]3CO)O[C@@]3(C(=O)N(Cc4cccc(N5C(=O)COc6ccccc65)c4)c4ccccc43)[C@@H]2C)cc1 | 1.62 (inactive) | 0.169 | 6.56 (inactive) | 0.0867 (inactive) | -0.749 (inactive) | -0.701 (inactive) | 1.03 | 1.1 (inactive) | 1.21 (inactive) | 2.99 | 0.819 | 0.198 | 1.01 | -2.42 | -4.37 | 4.27 | 1.86 (inactive) | -0.938 | 0.741 | -0.343 (inactive) |
| COc1ccc([Si](C)(C)[C@@H]2[C@@H](CCO)O[C@]3(C(=O)N(Cc4ccc(NC(C)=O)cc4)c4ccccc43)[C@H]2C)cc1 | 0.694 (inactive) | 0.16 | 23 (active) | 7.13 (inactive) | -0.199 (inactive) | 0.0087 (inactive) | 0.339 | -0.371 (inactive) | -0.0308 (inactive) | 0.207 | -1.98 | 1.37 | -2.77 | -2.47 | -3.9 | -1.29 | -0.0969 (inactive) | -1.18 | -1.93 | -3.2 (inactive) |
| O=C1[C@H]2[C@H]3[C@H](O)[C@H](O)CC(=NO[C@@H]4O[C@H](CO)[C@@H](O)[C@H](O)[C@H]4O)[C@H]3CC[C@H]2C(=O)N1C1CCCCC1 | -0.094 (inactive) | -0.0046 | 3.65 (inactive) | -0.0811 (inactive) | -0.284 (inactive) | -0.136 (inactive) | 0.561 | -0.717 (inactive) | 1.15 (inactive) | 0.329 | -0.649 | 0.034 | -0.627 | 0.206 | 0.115 | -0.871 | -1.53 (inactive) | 0.368 | -0.11 | 0.302 (inactive) |

From PubChem BioAssay
